Assay results published in ChEMBL document CHEMBL3988442, “University of Dundee, Small-Polar-MMV Screening Library” (2021).
The campaign covered roughly 66,000 compounds. About 960 (1.5%) showed an effect of 50% or more. The list comes from a sample in which strong results are over-represented; it also holds similar structures and randomly drawn compounds.

System: Trypanosoma brucei
Assay: Trypanosoma brucei 72 hour study
Type: functional, organism-based
Design: scale not given: in the data most compounds retested in dose-response had high values

SMILES	Percent Effect (30.3 µM, […]) [%]	Percent Effect (30 µM, 30.03 µM) [%]
COCCNc1ccc(CC2CCCNC2)cn1.Cl (stereo not drawn)	0.7781	–
Cc1ccc(N2CCC(c3[nH]ncc3Cc3ccccc3)CC2)nn1	–	58.22
Cc1ccc(CN2CC3(CCN(C(=O)c4cscn4)C3)C2)o1.O=C(O)C(F)(F)F	–	-9.237
CNCCNc1ccc(-c2nc(-c3cccc(OC)c3OC)no2)cn1	–	17.24
COC1CCN(C(=O)Cc2csc(-c3ccccc3)n2)CC1	99.67	–
CCOC(=O)[C@]12CCCN(Cc3ccco3)C[C@H]1CN(S(C)(=O)=O)C2.O=C(O)C(F)(F)F	4.884	–
Cc1ccc(-n2cc(CN3CCOCC3)c(-c3cccc(C)c3)n2)cc1	3.807	–
O=C(COCc1ccccc1Cl)N1CCN(c2ccc(Br)cn2)CC1	6.228	–
Cc1ccc(C(=O)N2C[C@@H]3CN(c4ncccn4)C[C@@H]3C2)cc1	-8.111	–
Cn1ccnc1CN1CCC(F)(F)C2(CCN(c3cccnc3)C2)C1.O=C(O)C(F)(F)F.O=C(O)C(F)(F)F (stereo not drawn)	-58.8	–
COc1cc(CCC(=O)N2CCC(c3cc4ncccc4[nH]3)CC2)on1	13.01	–
CC(C)(C)C1CC(=O)Nc2c1cnn2Cc1ccco1 (stereo not drawn)	–	53.72
CC(C)Cc1ncc2c(n1)CN(c1nccc(NC(C)C)n1)C2	–	89.54
CS(=O)(=O)NCCCNC(=O)c1cnc(-c2ccsc2)s1	–	-7.977
CCc1nc(C)cc(N2CCCC(C(=O)c3ccc(OC)cc3C)C2)n1 (stereo not drawn)	68.93	–
CCCC(=O)N(CCCN1CCOCC1)c1nc2c(Cl)cccc2s1.Cl	55.71	–
CNC(=O)NC(=O)CN1CCCC(Cc2ccccc2OC)C1 (stereo not drawn)	26.83	–
COc1ccc(-c2c[nH]c([C@@H]3COCCN3)n2)cc1	–	-38.08
Cc1nn(CC(=O)N2CCN(Cc3cn(C)nc3C)CC2)cc1Br	–	-22.12
CC(C)n1ccnc1C1CCN(Cc2ccc(Cl)c(F)c2)CC1	–	33.49
CNC(=O)CN1CCOCC2(C1)CN(C(=O)CC(C)C)CCO2.O=C(O)C(F)(F)F (stereo not drawn)	–	-16.33
Cc1nc(C)n(C2CCCN(C(=O)c3cscn3)C2)n1 (stereo not drawn)	-21.61	–
O=C(c1csc2nc(-c3ccc(Cl)cc3)cn12)N1CCCC(CO)C1 (stereo not drawn)	–	-27.9
COc1ccc(OCc2sc(C3(O)CCCNCC3)nc2C)cc1.Cl (stereo not drawn)	57.18	–

SMILES	Percent Effect (30.3 µM, […]) [%]	Percent Effect (30 µM, 30.03 µM) [%]
COCC1CN(C(=O)Nc2cc(Cl)cc(Cl)c2)CCO1 (stereo not drawn)	-16.88	–
FC1(F)CCN(Cc2ccncc2)CC12CCN(c1cnccn1)C2.O=C(O)C(F)(F)F.O=C(O)C(F)(F)F.O=C(O)C(F)(F)F (stereo not drawn)	6.608	–
CC(C)N1CCN(C(=O)c2csc3nc(-c4ccc(Cl)cc4)cn23)CC1	–	-14.99
CS(=O)(=O)NCC1CCCN(C(=O)c2cc3ccccc3o2)C1 (stereo not drawn)	1.962	–
CN(C)C(=O)COC[C@]12COC[C@H]1CN(Cc1ccccc1)C2.O=C(O)C(F)(F)F	-79.79	–
CCc1noc(CNCCn2cc(C)cn2)n1	-10.46	–
O=C(NC1CC1)C1=CC2(CCN(CCO)CC2)c2ccccc21.O=C(O)C(F)(F)F	-19.93	–
COc1ccc(C(=O)C2CCCN(c3cc(OC)ncn3)C2)c(C)c1 (stereo not drawn)	25.96	–
O=C(Cc1ccccn1)N1CCC2(CC1)CC(Oc1ccccn1)CO2.O=C(O)C(F)(F)F.O=C(O)C(F)(F)F (stereo not drawn)	–	23.31
CN(C)C[C@@H]1C[C@@H]2CN(Cc3nccn3C)CC[C@@H]2N1CC1CC1	-12.03	–
Cc1nc(Nc2ncccn2)cc(C2CCCN2CC(C)C)n1 (stereo not drawn)	–	-16.62
Cc1ccc(CN(Cc2cccnc2)C2CC(C)(C)NC(C)(C)C2)s1.O=C(O)CC(O)(CC(=O)O)C(=O)O	78.89	–
Cc1cccc(CN2CCC3(CC2)NC(=O)C[C@H]3c2cnn(C)c2)n1.O=C(O)C(F)(F)F	-5.843	–
COc1cc(N2C[C@@H]3COC[C@]3(COCc3ccncc3)C2)ncn1.O=C(O)C(F)(F)F.O=C(O)C(F)(F)F	–	-12.8
COc1ccc(C)cc1CN(Cc1ncc(C)o1)C1CCN(C)C1 (stereo not drawn)	–	-50.91
Cc1cc(C)c(C#N)c(NCCn2cnnc2C(C)C)n1	–	-40.75
O=C(c1ccc(-c2cc[nH]n2)cc1)N1CC[C@H](CO)[C@H](O)C1	–	0.05802
Cc1noc([C@@H]2CC[C@@H]3[C@@H](CCN3c3nnc(C)s3)O2)n1.O=C(O)C(F)(F)F	-92.4	–
CSc1nccc(N2CCC3(CCCN(Cc4cccc(C)c4)C3)C2)n1 (stereo not drawn)	99.66	–
CCN1C(=O)CC[C@]12CC[C@@H](NC(=O)c1cnccn1)CC2	-18.7	–
COc1ccc(-c2cc(CN)nc3ccnn23)cc1.Cl	-10.95	–
COc1cc(C(=O)N(Cc2ccco2)C2CC2)cc2c1OCCO2	–	51.93
Cc1nn(C)c2ncnc(N3CCCC(C)(O)C3)c12 (stereo not drawn)	–	2.016
CCCN1CCC(NC(=O)Nc2ccc(OC)c(OC)c2)CC1	-0.7678	–
